# Activity calls are given as the source filed them.
# Tests used:
# [1] = E. coli DRC41 culture turbidity changes, primary screen, E. coli filamentation inducer project, strain DRC41, OD650, 48 h (AID 1152);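 note: E. coli MC1000 strain DRC41 lacking acrAB efflux pump and sulA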; settings: E. coli DRC41 (acrAB sulA), higher = more signal, called active from +8 up or from −8 down
# [2] = small-molecule binders of probe aLefty1, primary screen, biochemical, small-molecule microarray, 635/667 nm fluorescence (AID 1153); settings: higher = more signal;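 note: score merges spot fluorescence with signal-to-noise ratio from the scanned slide images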
# [3] = PSAC antagonists in infected red cells, primary screen, cell-based, P. falciparum Indochina, OD700, 1 h (AID 1154); settings: P. falciparum Indochina infected RBC osmotic lysis, higher = more signal, called active from +8 up or from −8 down
# [4] = PSAC antagonists in infected red cells, primary screen, cell-based, P. falciparum Indochina, OD700, 2 h (AID 1155);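 note: lysis reports solute entry through the parasite surface anion channel PSAC; channel blockers reduce lysis of infected cells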; settings: P. falciparum Indochina infected erythrocytes, osmotic lysis OD700; higher = more signal, called active from +8 up or from −8 down
# [5] = osmotic lysis modulators in infected erythrocytes, primary screen, PSAC antagonist project, cell-based, P. falciparum Indochina, OD700, 3 h (AID 1156); settings: higher = more signal, called active from +8 up or from −8 down
# [6] = PSAC antagonists in infected red cells, primary screen, cell-based, P. falciparum Indochina, OD700, 18 h (AID 1157); settings: P. falciparum Indochina infected erythrocytes, osmotic lysis OD700, 18 h; higher = more signal, called active from +8 up or from −8 down
# [7] = modulators of S6 phosphorylation in cells, primary screen, cell-based, A549, cytoblot, luminescence, serum-stimulated (AID 1158); settings: A549 phospho-S6 cytoblot, 5 h, higher = more signal;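 note: serum-stimulated A549 lung adenocarcinoma cells; signal is phosphorylated S6 detected by cytoblot immunostaining with HRP secondary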
# [8] = target: NADPH oxidase 2 (Homo sapiens) (UniProt P04839); experiment: NOX2-dependent H2O2 signal modulators, primary screen, NOX inhibitor project, cell-based, HEK293-NOX2, PMA-stimulated, Amplex Red fluorescence (AID 1159); settings: 45 min, higher = more signal, called active from +8 up or from −8 down; note: test concentration not given here
# Sequence of NADPH oxidase 2 (Homo sapiens) (P04839 whole entry, looked up): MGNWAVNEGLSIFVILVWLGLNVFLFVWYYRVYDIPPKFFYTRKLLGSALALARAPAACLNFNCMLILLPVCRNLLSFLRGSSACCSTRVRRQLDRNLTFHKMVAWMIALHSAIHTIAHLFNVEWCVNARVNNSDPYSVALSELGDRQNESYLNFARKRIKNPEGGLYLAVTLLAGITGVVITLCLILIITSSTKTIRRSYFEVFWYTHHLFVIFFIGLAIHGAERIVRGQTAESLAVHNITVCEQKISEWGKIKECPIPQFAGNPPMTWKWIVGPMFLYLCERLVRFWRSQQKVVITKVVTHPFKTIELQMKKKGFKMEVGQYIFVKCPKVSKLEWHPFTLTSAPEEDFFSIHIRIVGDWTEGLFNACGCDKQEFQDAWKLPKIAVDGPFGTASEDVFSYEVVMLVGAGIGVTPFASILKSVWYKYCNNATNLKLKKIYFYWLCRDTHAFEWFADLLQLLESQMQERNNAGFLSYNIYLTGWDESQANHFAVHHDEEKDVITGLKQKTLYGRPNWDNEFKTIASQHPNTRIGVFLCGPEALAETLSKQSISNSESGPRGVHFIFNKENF
# [9] = target: NADPH oxidase 4 (Homo sapiens) (UniProt Q9NPH5); experiment: NOX4-dependent H2O2 signal modulators, primary screen, NOX inhibitor project, cell-based, HEK293-NOX4, tetracycline-induced, Amplex Red fluorescence (AID 1160); settings: 45 min, higher = more signal, called active from +8 up or from −8 down
# Sequence of NADPH oxidase 4 (Homo sapiens) (Q9NPH5 whole entry, looked up): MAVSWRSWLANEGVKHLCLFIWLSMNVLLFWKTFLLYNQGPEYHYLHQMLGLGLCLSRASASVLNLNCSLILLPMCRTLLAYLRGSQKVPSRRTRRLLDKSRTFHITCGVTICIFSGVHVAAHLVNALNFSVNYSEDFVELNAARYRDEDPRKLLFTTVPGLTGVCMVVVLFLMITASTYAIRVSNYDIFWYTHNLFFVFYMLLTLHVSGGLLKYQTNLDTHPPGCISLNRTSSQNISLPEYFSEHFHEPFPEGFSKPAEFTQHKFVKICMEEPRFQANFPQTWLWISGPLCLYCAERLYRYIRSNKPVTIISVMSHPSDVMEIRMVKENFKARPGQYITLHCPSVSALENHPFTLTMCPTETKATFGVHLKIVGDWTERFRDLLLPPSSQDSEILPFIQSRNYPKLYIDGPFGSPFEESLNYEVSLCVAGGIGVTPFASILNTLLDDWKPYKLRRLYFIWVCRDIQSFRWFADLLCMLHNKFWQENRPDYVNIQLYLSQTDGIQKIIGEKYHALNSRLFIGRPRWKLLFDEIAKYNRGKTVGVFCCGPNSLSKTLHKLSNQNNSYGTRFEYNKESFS
# [10] = target: NADPH oxidase 5 (Homo sapiens) (UniProt Q96PH1); experiment: NOX5-dependent H2O2 signal modulators, primary screen, NOX inhibitor project, cell-based, HEK293-NOX5, Amplex Red fluorescence (AID 1161); settings: HEK293-NOX5, ionomycin, 45 min, higher = more signal
# Sequence of NADPH oxidase 5 (Homo sapiens) (Q96PH1 whole entry, looked up): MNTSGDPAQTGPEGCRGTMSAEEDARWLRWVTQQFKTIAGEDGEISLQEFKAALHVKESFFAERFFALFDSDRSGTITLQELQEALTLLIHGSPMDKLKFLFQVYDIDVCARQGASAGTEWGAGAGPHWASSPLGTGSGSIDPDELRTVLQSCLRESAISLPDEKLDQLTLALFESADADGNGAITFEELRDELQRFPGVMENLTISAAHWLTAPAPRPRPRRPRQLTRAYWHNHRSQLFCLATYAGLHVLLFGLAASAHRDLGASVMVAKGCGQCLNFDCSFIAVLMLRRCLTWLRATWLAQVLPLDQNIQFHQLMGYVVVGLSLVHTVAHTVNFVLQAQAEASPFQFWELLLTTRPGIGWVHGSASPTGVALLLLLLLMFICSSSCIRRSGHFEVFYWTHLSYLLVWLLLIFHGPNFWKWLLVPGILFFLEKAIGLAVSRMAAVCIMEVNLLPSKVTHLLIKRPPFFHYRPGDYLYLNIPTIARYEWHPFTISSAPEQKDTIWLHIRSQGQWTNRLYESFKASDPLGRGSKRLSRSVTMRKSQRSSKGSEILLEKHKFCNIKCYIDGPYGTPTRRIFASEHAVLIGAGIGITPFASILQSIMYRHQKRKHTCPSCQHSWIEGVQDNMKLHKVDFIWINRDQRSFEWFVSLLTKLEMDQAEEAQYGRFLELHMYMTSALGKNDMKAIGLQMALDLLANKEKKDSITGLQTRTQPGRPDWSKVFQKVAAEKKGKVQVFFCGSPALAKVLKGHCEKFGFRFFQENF
Structure (SMILES),z-score [1],composite z-score [2],z-score [3],z-score [4],z-score [5],z-score [6],z-score [7],z-score [8],z-score [9],z-score [10]
CC(C)[Si](C#CCCCC#N)(Oc1ccccc1Br)C(C)C,-0.4 (inactive),-0.104,0.614 (inactive),1.01 (inactive),-0.494 (inactive),0.823 (inactive),-0.49,-0.273 (inactive),-0.161 (inactive),-0.18
O=C1OCC=C[C@H]2OC34C=CCN(CCN5CCOCC5)C(=O)[C@H]3N(CCO)C(=O)[C@@H]4[C@@H]12 (stereo not given in full),-0.738 (inactive),-0.279,0.418 (inactive),0.009 (inactive),-0.392 (inactive),0.33 (inactive),-0.822,1.4 (inactive),0.628 (inactive),1.72
CC#CC(=O)Oc1ccc(Br)cc1C=CC(=O)OCC,-1.17 (inactive),0.0386,25.5 (active),7.06 (inactive),-0.189 (inactive),1.37 (inactive),-0.27,-1.86 (inactive),-2.68 (inactive),0.227
Cc1ccc(S(=O)(=O)N2C[C@@H](C(=O)O)[C@H](Sc3ccccc3)C[C@H]2c2ccccc2)cc1,-1.37 (inactive),0.409,1.7 (inactive),0.932 (inactive),0.369 (inactive),0.806 (inactive),-0.33,1.63 (inactive),0.111 (inactive),1.73
CC(C)N1CC=CC23O[C@@H]4C=CCOC(=O)[C@@H]4[C@H]2C(=O)N(CCCCCO)[C@@H]3C1=O (stereo not given in full),2.79 (inactive),0.19,0.641 (inactive),0.0869 (inactive),0.204 (inactive),0.236 (inactive),1.73,0.865 (inactive),0.225 (inactive),1.44
COC(=O)[C@]1(Cc2ccccc2)N=C(c2ccc(OCCCO)cc2)O[C@@H]1c1ccccc1N=[N+]=[N-],-1.19 (inactive),-0.324,28 (active),24.7 (active),0.883 (inactive),4.33 (inactive),0.483,-0.936 (inactive),1.14 (inactive),0.0948
C=C(CCCC)/C(=C/C[C@H](OC(C)=O)c1ccc(OCCO)cc1)c1cnc2ccccc2c1,0.621 (inactive),0.0999,22 (active),6 (inactive),1.23 (inactive),1.04 (inactive),-0.1,-2.53 (inactive),-0.429 (inactive),-2.06
[N-]=[N+]=Nc1ccccc1[C@H]1OC(c2ccc(OCCCO)cc2)=N[C@@]1(CCS(=O)(=O)c1ccccc1)C(=O)NCc1ccccc1,-0.795 (inactive),0.373,28.1 (active),27.8 (active),1.64 (inactive),1.92 (inactive),-0.234,0.443 (inactive),0.184 (inactive),-0.852
CN1C(=O)C2C=CC(C(O)c3ccccc3)N(N3CCCCC3)C2C1=O (stereo not given),-2 (inactive),0.0971,0.15 (inactive),0.913 (inactive),0.302 (inactive),0.827 (inactive),-0.965,-0.121 (inactive),-1.01 (inactive),-1.08
CN(C)C(=O)[C@]1(Cc2ccccc2)N=C(c2ccc(OCCCO)cc2)O[C@@H]1c1ccccc1N=[N+]=[N-],0.554 (inactive),0.008,32.4 (active),34.9 (active),1.96 (inactive),4.27 (inactive),0.0986,-1.46 (inactive),-0.242 (inactive),-1.36
O=C(NC1CC1)[C@@H]1c2ccccc2C(=O)N(Cc2cc(F)cc(C(F)(F)F)c2)[C@H]1c1ccc(CO)cc1,-0.857 (inactive),-0.205,1.88 (inactive),0.115 (inactive),0.943 (inactive),0.0358 (inactive),-0.185,-0.0603 (inactive),0.463 (inactive),0.515
NC(=O)[C@@H]1[C@H]2C(=O)O[C@H](c3ccccc3)[C@H](c3ccccc3)N2[C@H](c2ccc(OCCO)cc2)[C@@]12C(=O)Nc1ccc(C#CC3=CCCCC3)cc12,1.96 (inactive),0.189,3 (inactive),0.651 (inactive),-1.59 (inactive),-0.198 (inactive),1.1,0.814 (inactive),0.68 (inactive),2.3
C=CCN1Cc2ccccc2[C@@H]2OC(c3ccc(OCCCO)cc3)=N[C@]2(CCS(=O)(=O)c2ccccc2)C1=O,0.576 (inactive),0.415,27.2 (active),20.3 (active),2.26 (inactive),3.22 (inactive),-0.0454,-1.38 (inactive),0.827 (inactive),0.0284
C#CCN1[C@@H](Cc2ccc(O)cc2)C(=O)O[C@H](Cc2ccccc2)[C@@H]1/C=C/C1CC1,-0.332 (inactive),-0.196,2.45 (inactive),0.0937 (inactive),-1.15 (inactive),0.0357 (inactive),-0.663,-0.759 (inactive),-0.462 (inactive),-1.54
CC(C)CNC(=O)[C@@]1(Cc2ccccc2I)c2ccccc2C(=O)N(Cc2ccccc2C(F)(F)F)[C@H]1c1ccc(CO)cc1,0.0655 (inactive),-0.103,1.23 (inactive),0.161 (inactive),0.649 (inactive),0.525 (inactive),-0.146,0.285 (inactive),0.0405 (inactive),0.401
CC(C)NC(=O)[C@@H]1c2ccccc2C(=O)N(C(C)C)[C@H]1c1ccc(CO)cc1,1.17 (inactive),-0.228,3.85 (inactive),1.18 (inactive),0.151 (inactive),0.207 (inactive),0.0843,0.274 (inactive),0.614 (inactive),0.964
CC(=O)NCCCC[C@@H]1NC(=O)[C@H]2C[C@@H](C(=O)NCCCCCNC(=O)CS)[C@@H](c3ccc(O)cc3)N2C1=O,-0.0078 (inactive),-0.12,1.94 (inactive),0.811 (inactive),-0.952 (inactive),0.425 (inactive),-0.591,0.772 (inactive),-2.06 (inactive),-0.294
CCCCN1CC=CC23O[C@@H]4/C=C\CCCOC(=O)C4[C@H]2C(=O)N(CCCO)[C@@H]3C1=O (stereo not given in full),-0.0884 (inactive),0.0927,0.897 (inactive),0.611 (inactive),-0.746 (inactive),0.0888 (inactive),-0.207,1.59 (inactive),0.593 (inactive),2.02
[N-]=[N+]=NCc1ccccc1C[C@@]1(C(=O)NCC(O)CO)N=C(c2ccc(OCCCO)cc2)O[C@@H]1c1ccccc1 (stereo not given in full),0.0346 (inactive),0.237,25.3 (active),16.3 (active),-1.11 (inactive),2.07 (inactive),-0.11,0.0842 (inactive),1.28 (inactive),2.5
CN(C)CCCC[C@@H]1NC(=O)[C@H]2C[C@@H](C(=O)NCCCCCN)[C@@H](c3cccc(OCCO)c3)N2C1=O,0.675 (inactive),1.28,1.9 (inactive),0.112 (inactive),-1.16 (inactive),0.129 (inactive),0.204,0.653 (inactive),0.222 (inactive),1.52
CCCNC(=O)[C@@]1(Sc2ccc(C)cc2)CC(=O)N(Cc2ccccc2C(F)(F)F)[C@@H]1c1ccc(CO)cc1I,0.0676 (inactive),0.0999,5.14 (inactive),0.0162 (inactive),0.378 (inactive),-1.95 (inactive),2.26,0.781 (inactive),-2 (inactive),-0.0781
O=C1O[C@@H](c2ccccc2)[C@@H](c2ccccc2)N2[C@@H](c3ccc(OCCO)cc3)[C@]3(C(=O)Nc4ccc(C#CC5=CCCCC5)cc43)[C@@H](C(=O)N3CCCCCCC3)[C@H]12,0.343 (inactive),2.14,3.46 (inactive),1.85 (inactive),0.501 (inactive),1.03 (inactive),-0.262,0.463 (inactive),0.159 (inactive),0.293
CCCCN1CC=CC23O[C@@H]4C=CCCOC(=O)C4[C@H]2C(=O)N(CCCCCO)[C@@H]3C1=O (stereo not given in full),0.4 (inactive),-0.363,1.47 (inactive),0.48 (inactive),2.26 (inactive),0.331 (inactive),-0.0028,1.28 (inactive),0.0393 (inactive),1.46
Cc1ccc(C2C3C(=O)CC4C(=O)N(c5ccccc5)C(=O)C4C3CN2S(=O)(=O)c2ccc(C)cc2)cc1 (stereo not given),-0.339 (inactive),0.476,1.7 (inactive),0.714 (inactive),1.72 (inactive),0.438 (inactive),-0.69,1.28 (inactive),0.793 (inactive),-0.9
CC(C)=CCCC(C)=CC(O)C1C=CC2C(=O)N(c3ccccc3)C(=O)C2N1Nc1ccc(C(C)C)cc1 (stereo not given),-0.843 (inactive),0.201,0.934 (inactive),0.219 (inactive),0.391 (inactive),0.729 (inactive),-0.765,-1.11 (inactive),-1.15 (inactive),-1.34
CCOC(=O)C[C@H]1[C@H](OC(=O)c2ccc(-c3ccccc3)cc2)[C@@H](NC(=O)c2ccccc2)c2cc(OCCCO)ccc2N1C(=O)c1ccc2ccccc2n1,-0.734 (inactive),0.119,2.19 (inactive),-0.0981 (inactive),-0.735 (inactive),-0.11 (inactive),-0.488,0.0548 (inactive),1.41 (inactive),1.81
